We go through seven sequences from PMC11006913.

Where a chain is given by its changes, count along the chain named.

Assay in all cases: PBM; 200 nM protein, PBS
Conditions in all cases: dsDNA, one strand shown

Assay [1] deals with T1, NKX2-4 (Homo sapiens, UniProt Q9H2Z4 175-261, P217L).
T1 sequence: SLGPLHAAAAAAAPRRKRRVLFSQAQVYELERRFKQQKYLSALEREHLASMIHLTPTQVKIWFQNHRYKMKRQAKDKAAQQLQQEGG

Assay [2] concerns the target T2, NKX2-4 (Homo sapiens, UniProt Q9H2Z4 175-261, T231S).
T2 sequence: T1 sequence with L43P, T57S

Assay [3] deals with T3, NKX2-4 (Homo sapiens, UniProt Q9H2Z4 175-261).
T3 sequence: T1 sequence with L43P

Assay [4] has as its target T4, NKX2-4 (Homo sapiens, UniProt Q9H2Z4 175-261, R246Q).
T4 sequence: T1 sequence with L43P, R72Q

For assay [5], the target named is T5, NKX2-6 (Homo sapiens, UniProt A6NCS4 118-204, R150C).
T5 sequence: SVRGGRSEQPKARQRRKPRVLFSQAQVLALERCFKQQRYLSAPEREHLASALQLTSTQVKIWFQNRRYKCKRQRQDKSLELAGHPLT

In assay [6] the target is NKX3-2 (Homo sapiens, UniProt P78367 192-278, P234S).
The target of assay [7] is NKX3-2 (Homo sapiens, UniProt P78367 192-278).
In assay [8] the target is T6, VENTX (Homo sapiens, UniProt O95231 78-163, R121Q).
T6 sequence: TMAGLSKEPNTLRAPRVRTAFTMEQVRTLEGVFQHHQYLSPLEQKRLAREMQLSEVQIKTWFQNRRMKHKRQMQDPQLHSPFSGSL

In assay [9] the target is HOXB9 (Homo sapiens, UniProt P17482 171-250, T197M).
The target in assay [10] is T7, SIX6 (Homo sapiens, UniProt O95475 114-200, L167I).
T7 sequence: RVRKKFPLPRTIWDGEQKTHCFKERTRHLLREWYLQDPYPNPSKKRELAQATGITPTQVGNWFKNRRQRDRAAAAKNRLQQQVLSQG

Assay [11] addresses T8, VENTX (Homo sapiens, UniProt O95231 78-163).
T8 sequence: T6 sequence with Q44R

For assay [12], the target named is T9, SIX6 (Homo sapiens, UniProt O95475 114-200, L143V).
T9 sequence: T7 sequence with L30V, I54L

The target in assay [13] is T10, SIX6 (Homo sapiens, UniProt O95475 114-200, H141N).
T10 sequence: T7 sequence with H28N, I54L

The target in assay [14] is T11, SIX6 (Homo sapiens, UniProt O95475 114-200, T165P).
T11 sequence: T7 sequence with T52P, I54L

In assay [15] the target is T12, VENTX (Homo sapiens, UniProt O95231 78-163, Y115F).
T12 sequence: T6 sequence with Y38F, Q44R

Assay [16] concerns the target T13, SIX6 (Homo sapiens, UniProt O95475 114-200, L167M).
T13 sequence: T7 sequence with I54M

Assay [17] addresses T14, SIX6 (Homo sapiens, UniProt O95475 114-200, L143M).
T14 sequence: T7 sequence with L30M, I54L

The target of assay [18] is T15, SIX6 (Homo sapiens, UniProt O95475 114-200, L143I).
T15 sequence: T7 sequence with L30I, I54L

Assay [19] has as its target T16, SIX6 (Homo sapiens, UniProt O95475 114-200, T165G).
T16 sequence: T7 sequence with T52G, I54L

Assay [20] concerns the target HOXB9 (Homo sapiens, UniProt P17482 171-250).
Assay [21] deals with T17, SIX6 (Homo sapiens, UniProt O95475 114-200, T139Q).
T17 sequence: T7 sequence with T26Q, I54L

Assay [22] has as its target MSX2 (Homo sapiens, UniProt P35548 130-214, R199I).
Assay [23] concerns the target T18, SIX6 (Homo sapiens, UniProt O95475 114-200, T165A).
T18 sequence: T7 sequence with T52A, I54L

The target in assay [24] is MSX2 (Homo sapiens, UniProt P35548 130-214).
The target of assay [25] is T19, SIX6 (Homo sapiens, UniProt O95475 114-200, L167V).
T19 sequence: T7 sequence with I54V

Assay [26] deals with T20, SIX6 (Homo sapiens, UniProt O95475 114-200).
T20 sequence: T7 sequence with I54L

For assay [27], the target named is T21, SIX6 (Homo sapiens, UniProt O95475 114-200, T165I).
T21 sequence: T7 sequence with T52I, I54L

Assay [28] deals with HOXB9 (Homo sapiens, UniProt P17482 171-250, R186Q).
Assay [29] has as its target MSX2 (Homo sapiens, UniProt P35548 130-214, F161Y).
Assay [30] concerns the target HOXC9 (Homo sapiens, UniProt P31274 178-260, K195R).
The target of assay [31] is HOXC9 (Homo sapiens, UniProt P31274 178-260).
For assay [32], the target named is HOXC9 (Homo sapiens, UniProt P31274 178-260, R193K).
Assay [33] addresses HOXC9 (Homo sapiens, UniProt P31274 178-260, R222W).

Chain of NKX3-2 (Homo sapiens, UniProt P78367 192-278, P234S) (P78367 192-278 P234S): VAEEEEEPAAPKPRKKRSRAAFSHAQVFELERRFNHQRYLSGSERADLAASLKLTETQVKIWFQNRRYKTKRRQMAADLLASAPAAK
Chain of HOXB9 (Homo sapiens, UniProt P17482 171-250) (P17482 171-250): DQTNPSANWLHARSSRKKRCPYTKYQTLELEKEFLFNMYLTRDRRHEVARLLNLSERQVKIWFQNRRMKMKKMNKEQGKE
Chain of MSX2 (Homo sapiens, UniProt P35548 130-214, R199I) (P35548 130-214 R199I): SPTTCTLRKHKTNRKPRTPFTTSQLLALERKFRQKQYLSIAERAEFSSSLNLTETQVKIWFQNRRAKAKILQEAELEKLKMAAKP
Chain of NKX3-2 (Homo sapiens, UniProt P78367 192-278) (P78367 192-278): as the sequence (P78367 192-278 P234S) above, with S43P counted along it
Chain of HOXB9 (Homo sapiens, UniProt P17482 171-250, T197M) (P17482 171-250 T197M): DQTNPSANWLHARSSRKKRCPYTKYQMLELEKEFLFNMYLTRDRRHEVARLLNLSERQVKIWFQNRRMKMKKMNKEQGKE
Chain of MSX2 (Homo sapiens, UniProt P35548 130-214, F161Y) (P35548 130-214 F161Y): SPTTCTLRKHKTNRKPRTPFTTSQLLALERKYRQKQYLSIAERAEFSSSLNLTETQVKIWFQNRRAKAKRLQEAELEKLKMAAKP
Chain of HOXC9 (Homo sapiens, UniProt P31274 178-260) (P31274 178-260): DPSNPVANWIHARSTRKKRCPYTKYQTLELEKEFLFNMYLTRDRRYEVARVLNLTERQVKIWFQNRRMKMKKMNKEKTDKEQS
Chain of HOXC9 (Homo sapiens, UniProt P31274 178-260, R222W) (P31274 178-260 R222W): as the sequence (P31274 178-260) above, with R45W counted along it
Chain of HOXC9 (Homo sapiens, UniProt P31274 178-260, K195R) (P31274 178-260 K195R): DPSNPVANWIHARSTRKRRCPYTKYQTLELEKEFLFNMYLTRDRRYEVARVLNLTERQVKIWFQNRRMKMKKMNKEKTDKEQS
Chain of HOXB9 (Homo sapiens, UniProt P17482 171-250, R186Q) (P17482 171-250 R186Q): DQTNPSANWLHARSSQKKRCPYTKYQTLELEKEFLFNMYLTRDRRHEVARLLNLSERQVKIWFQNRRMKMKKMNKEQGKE
Chain of HOXC9 (Homo sapiens, UniProt P31274 178-260, R193K) (P31274 178-260 R193K): as the sequence (P31274 178-260) above, with R16K counted along it
Chain of MSX2 (Homo sapiens, UniProt P35548 130-214) (P35548 130-214): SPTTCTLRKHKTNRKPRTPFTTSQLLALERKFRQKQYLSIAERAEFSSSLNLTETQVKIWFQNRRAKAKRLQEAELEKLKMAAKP

For GCACTCAA, the binding signal in assay [1] is 12.5 upbm affinity estimate (log intensity, higher = more binding, comparable within an allelic series); in assay [2] it was 12.9 upbm affinity estimate (log intensity, higher = more binding, comparable within an allelic series); in assay [3] it was 12.4 upbm affinity estimate (log intensity, higher = more binding, comparable within an allelic series); in assay [4] it was 13 upbm affinity estimate (log intensity, higher = more binding, comparable within an allelic series).

ACAAGTAC: the binding signal in assay [1] is 12.5 upbm affinity estimate (log intensity, higher = more binding, comparable within an allelic series); in assay [2] it was 12.9 upbm affinity estimate (log intensity, higher = more binding, comparable within an allelic series); in assay [5], 11.6 upbm affinity estimate (log intensity, higher = more binding, comparable within an allelic series); in [4], 12.9 upbm affinity estimate (log intensity, higher = more binding, comparable within an allelic series).

For ACCACTCA, the binding signal in assay [1] is 12.4 upbm affinity estimate (log intensity, higher = more binding, comparable within an allelic series); in assay [2], 12.8 upbm affinity estimate (log intensity, higher = more binding, comparable within an allelic series); in assay [3], 12.3 upbm affinity estimate (log intensity, higher = more binding, comparable within an allelic series); in assay [4], 12.8 upbm affinity estimate (log intensity, higher = more binding, comparable within an allelic series); in assay [6], 12.5 upbm affinity estimate (log intensity, higher = more binding, comparable within an allelic series); in [7] it was 12.6 upbm affinity estimate (log intensity, higher = more binding, comparable within an allelic series).

Consider ACGGCGCC, for which the binding signal in assay [1] was 9.61 upbm affinity estimate (log intensity, higher = more binding, comparable within an allelic series); in assay [2] it was 9.62 upbm affinity estimate (log intensity, higher = more binding, comparable within an allelic series); in assay [3], 9.59 upbm affinity estimate (log intensity, higher = more binding, comparable within an allelic series); in [4], 9.67 upbm affinity estimate (log intensity, higher = more binding, comparable within an allelic series).

Consider CGATTACC, for which, in assay [8], the binding signal was 10.2 upbm affinity estimate (log intensity, higher = more binding, comparable within an allelic series).

Turning to GCGCGCCC, the binding signal in assay [8] was 8.19 upbm affinity estimate (log intensity, higher = more binding, comparable within an allelic series); in assay [9], 8.46 upbm affinity estimate (log intensity, higher = more binding, comparable within an allelic series); in assay [10] it was 8.73 upbm affinity estimate (log intensity, higher = more binding, comparable within an allelic series); in assay [11] it was 8.26 upbm affinity estimate (log intensity, higher = more binding, comparable within an allelic series); in assay [12], 8.71 upbm affinity estimate (log intensity, higher = more binding, comparable within an allelic series); in assay [13] it was 8.79 upbm affinity estimate (log intensity, higher = more binding, comparable within an allelic series). Moreover, the binding signal in assay [14] is 8.94 upbm affinity estimate (log intensity, higher = more binding, comparable within an allelic series); in assay [15], 8.22 upbm affinity estimate (log intensity, higher = more binding, comparable within an allelic series); in [16], 8.76 upbm affinity estimate (log intensity, higher = more binding, comparable within an allelic series); in assay [17], 8.75 upbm affinity estimate (log intensity, higher = more binding, comparable within an allelic series); in assay [18] it was 8.78 upbm affinity estimate (log intensity, higher = more binding, comparable within an allelic series); in assay [19], 8.82 upbm affinity estimate (log intensity, higher = more binding, comparable within an allelic series). Moreover, the binding signal is 8.66 upbm affinity estimate (log intensity, higher = more binding, comparable within an allelic series) in assay [20]; 8.77 upbm affinity estimate (log intensity, higher = more binding, comparable within an allelic series) in assay [21]; 9.61 upbm affinity estimate (log intensity, higher = more binding, comparable within an allelic series) in assay [22]; 8.75 upbm affinity estimate (log intensity, higher = more binding, comparable within an allelic series) in [23]; 9.64 upbm affinity estimate (log intensity, higher = more binding, comparable within an allelic series) in assay [24]; 8.91 upbm affinity estimate (log intensity, higher = more binding, comparable within an allelic series) in assay [25]. Further, the binding signal was 8.8 upbm affinity estimate (log intensity, higher = more binding, comparable within an allelic series) in assay [26]; 8.71 upbm affinity estimate (log intensity, higher = more binding, comparable within an allelic series) in assay [27]; 8.61 upbm affinity estimate (log intensity, higher = more binding, comparable within an allelic series) in assay [28]; 9.62 upbm affinity estimate (log intensity, higher = more binding, comparable within an allelic series) in assay [29].

Take CCGTCCGC: the binding signal was 7.99 upbm affinity estimate (log intensity, higher = more binding, comparable within an allelic series) in assay [8]; 9.35 upbm affinity estimate (log intensity, higher = more binding, comparable within an allelic series) in assay [30]; 8.02 upbm affinity estimate (log intensity, higher = more binding, comparable within an allelic series) in [11]; 7.93 upbm affinity estimate (log intensity, higher = more binding, comparable within an allelic series) in assay [15]; 9.48 upbm affinity estimate (log intensity, higher = more binding, comparable within an allelic series) in assay [31]; 9.36 upbm affinity estimate (log intensity, higher = more binding, comparable within an allelic series) in assay [32]. For the same sequence, the binding signal in [33] is 9.54 upbm affinity estimate (log intensity, higher = more binding, comparable within an allelic series).
